Data as given in the supplement of paper PMC10338343.
± gives the standard deviation. Over roughly 3,000 sequences, “pre-steady-state target cleavage rate” has its median near 0.0079; the highest 2% begin near 0.2. Many of the other results were omitted from the sample, so the highest values are more common in it than they were.

The sequences below were run on MILI (PIWIL2) piRISC loaded with piRNA #2 (26 nt) (assay: pre-steady-state target cleavage rate (min^-1); MIWI and MILI are mouse PIWI proteins and EfPiwi is from a freshwater sponge; tags in brackets are library labels; higher = faster piRNA-guided slicing of the target). Settings: guide: piRNA #2 5'p-UUAGGUAACCCAGUAGAUCCAGAGGA; auxiliary factor: 500 nM mouse GTSF1.
Procedure: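 Cleave-'n-Seq: a library of target RNAs (target site embedded in constant flanks, ACAGCATTCCGCGTTAGTGATATCCG... 5' flank; DNA-blocked outside the site) at 0.1 nM was incubated with 1 nM active mouse MILI or MIWI piRISC (synthetic 5'-monophosphorylated piRNA guide) with or without 500 nM mouse GTSF1 at 33 °C for 1 min to 16 h. Uncleaved targets were sequenced and normalised to non-target controls, and the pooled three trials were fitted to a burst-and-steady-state model to give the pre-steady-state cleavage rate (min^-1; k3 is constrained to at most 1e-4). Sequence is the target site only; target names encode pairing extent (gX:gY) and contiguous / 1-mismatch / 2-mismatch / bulge geometry. Fits with R² ≤ 0 are excluded.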

| Sequence | pre-steady-state target cleavage rate |
| --- | --- |
| CUUAAGCUCUGGAUCUACUGGGUUCCCUAA | 0.0477 ± 0.017 |
| CUUAACCUCUCGAUCUACUGGGUAACCUAA | 0.0796 ± 0.017 |
| CUUAGCCUCUGGAUCUACUGGGUUACCUAA | 0.218 ± 0.05 |
| CUUAAGGUCUGGAUCUACAGGGUUACCAAA | 0.106 ± 0.017 |
| CUUAUCCUCUGGAUCUACUGGGUUACCUAA [g2:g26:cont:t1A] | 0.125 ± 0.023 |
| CUUAUCCUCUGGACUCUACUGGGUUACCUAA | 0.0887 ± 0.019 |
| CUUAACCUCUGGUUCUACUGGGUUACCUAA | 0.141 ± 0.031 |
| CUUAUCCUCUGGAACUACUGGGUUACCUAA | 0.188 ± 0.042 |
| CUUAAGGAGACCUAGAUGACGGUUACCGAA | < 0.0001 |
| CUUAAGCUCUGGAUCUAGUGGGAUACCUAA | 0.00824 ± 0.0045 |
| CUUAAGCUCUGCAUCUACUGGGUUACGUAA | 0.0499 ± 0.016 |
| CUUAACCUCUGGAUCUACUGGGAUACCUUA | 0.0634 ± 0.023 |
| CUUAAGCUCUGGCUCUACUGGGUUACCUAA | 0.163 ± 0.034 |
| CUUAAGGAGAGGAAUCUACUGGGUUACCUAA | 0.00399 ± 0.0036 |
| CUUAAGCUGACGAUCUACUGGGUUACCUAA | 0.0365 ± 0.015 |
| CUUAUCCUCUGGAUCUACUGGGUUACCUGAA | 0.384 ± 0.17 |
| CUUAUCCUCUGGAGUCUACUGGGUUACCUAA | 0.175 ± 0.039 |
| CUUAUCCUCUGGAAUCUACUGGGUUACCUAA | 0.156 ± 0.035 |
| CUUAACGUCUGCAUCUACUGGGUUACCUAA | 0.126 ± 0.02 |
| CUUAAGCACUGGUUCUACUGGGUUACCUAA | 0.199 ± 0.043 |

| Sequence | pre-steady-state target cleavage rate |
| --- | --- |
| CUUAUCCUCUGGAUGUACAGGGUUACCUAA | 0.135 ± 0.011 |
| CUUAUCCUCUGGUUCUACUGGGUAACCUAA | 0.268 ± 0.097 |
| CUUAAGCUCUGGAUCUACUGGGUUAACUAA | 0.095 ± 0.017 |
| CUUAAGCCCUGGAUCUACUGGGUUACCUAA | 0.202 ± 0.041 |
| CUUAAGCUCUGGAUCUACCGGGUUACCUAA | 0.0213 ± 0.0061 |
| CUUAAGCUGCUGGAUCUACUGGGUUACCUAA | 0.0417 ± 0.015 |
| CUUAAGGUCAGGAUCUACUGGGUUACCUUA | 0.0166 ± 0.0094 |
| CUUAUCCUCUGGUACUACUGGGUUACCUAA | 0.754 ± 0.23 |
| CUUAUCCUCUGGAUCUGCUGGGUUACCUAA | 0.0654 ± 0.015 |
| CUUAACCUUGGAUCUACUGGGUUACCUAA | 0.134 ± 0.041 |
| CUUAAGGUCUGGAUCUACUGGGUUACCUGAA | 0.0831 ± 0.035 |
| CUUAAGGAGACCUUCUACUGGGGUACCUAA | < 0.0001 |
| CUUAUCCUCUGGAUCAACUGGGUUACCUAA | 0.0659 ± 0.012 |
| CUUAACCUCUGGAUCUGCUGGGUUACCUAA | 0.097 ± 0.028 |
| CUUAAGGAGACGAUCUACUGGGUUACCUAU [g2:g19:cont:t1U] | 0.00667 ± 0.0036 |
| CUUAUCCUCUGGACCUACUGGGUUACCUAA | 0.0996 ± 0.024 |
| CUUAUCCUGCUGGAUCUACUGGGUUACCUAA | 0.0776 ± 0.018 |
| CUUAUCCUGUGGAUCUACUGGGUUACGUAA | 0.0102 ± 0.0038 |
| CUUAAGGAGUGGAUCUUCUGGGUUACCUUA | 0.014 ± 0.007 |
| CUUAAGCUCAGGAUCUACUGGGUUUCCUAA | 0.0265 ± 0.01 |

| Sequence | pre-steady-state target cleavage rate |
| --- | --- |
| CUUACCCUCUGGAUCUACUGGGUUACCUAA | 0.11 ± 0.016 |
| CUUAAGGAGUGGAUCUACUGGGUUACCUAG [g2:g21:cont:t1G] | 0.0456 ± 0.013 |
| CUUAACCUCUGGACCUACUGGGUUACCUAA | 0.0796 ± 0.023 |
| CUUAAGCUCUGGCAUCUACUGGGUUACCUAA | 0.453 ± 0.15 |
| CUUAUCCUCUGCAUCUACUGGGUUACCAAA | 0.408 ± 0.12 |
| CUUAACCUCUGGGAUCUACUGGGUUACCUAA | 0.168 ± 0.03 |
| CUUAUCCUCUGAUCUACUGGGUUACCUAA | 0.123 ± 0.029 |
| CUUAAGCUCUGGAUCUACUGGGUUACGUAA | 0.0464 ± 0.011 |
| CUUAAGCUCUGCAUCUACUGGGUUUCCUAA | 0.0656 ± 0.022 |
| CUUAACCUCUGGUCUACUGGGUUACCUAA | 0.333 ± 0.11 |
| CUUAACCUCUGGAUUACUGGGUUACCUAA | 0.0792 ± 0.024 |
| CUUAACCUCUCGAUCUACUGGGUUACGUAA | 0.052 ± 0.017 |
| CUUAACCUCUGGUAUCUACUGGGUUACCUAA | 0.584 ± 0.19 |
| CUUAACCUCUGGAUCUACUGGGUUAGCUAA | 0.112 ± 0.022 |
| CUUAUCCUCUGGUUCUUCUGGGUUACCUAA | 0.338 ± 0.088 |
| CUUAUCCUCUGGAUCUACUGGGUUACCUCA | 0.0902 ± 0.018 |
| CUUAAGGACUGCAUCUACAGGGUUACCUAA | 0.0435 ± 0.015 |
| CUUAUCCUCUGGAUCUUCUGGGUUACCUAA | 0.105 ± 0.019 |
| CUUAAGGUCUGGAUCUACUGGGAAACCUAA | 0.0107 ± 0.0055 |
| CUUAUCCACUGGAUCUACUGGGUUUCCUAA | 0.123 ± 0.034 |
